Compound activity: PubChem, National Center for Advancing Translational Sciences (NCATS)
DRD3 antagonist: blocks the human D3 dopamine receptor. D3R cells, DiscoveRx beta-arrestin luminescence, antagonist mode; active compounds read low. AID 652054. max response, negative = inhibition, %. P35462. hit rate 2.5% among 360,000; in the data active = max response below about -50%; inconclusive = no clear call, values can overlap the other calls; note: % is set by controls: 0 for no effect and ±100 for the full control effect
Target sequence (P35462 whole entry, looked up): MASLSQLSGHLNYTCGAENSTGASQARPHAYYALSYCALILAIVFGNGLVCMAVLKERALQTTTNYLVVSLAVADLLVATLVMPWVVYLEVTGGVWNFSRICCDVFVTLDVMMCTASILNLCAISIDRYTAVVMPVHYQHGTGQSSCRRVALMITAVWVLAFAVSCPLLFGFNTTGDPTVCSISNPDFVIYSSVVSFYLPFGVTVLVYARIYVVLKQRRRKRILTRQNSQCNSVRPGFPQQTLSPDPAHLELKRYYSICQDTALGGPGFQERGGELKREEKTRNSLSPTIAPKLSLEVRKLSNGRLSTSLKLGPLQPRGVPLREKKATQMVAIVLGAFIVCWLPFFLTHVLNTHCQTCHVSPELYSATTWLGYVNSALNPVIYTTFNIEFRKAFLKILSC
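Cells expressing the human receptor were seeded at 1500 cells/well, incubated overnight at 37 degrees C in 5% CO2, then exposed to library compounds with dopamine controls for 90 minutes at 37 degrees C before luminescent detection.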
D3 ag: agonists of human D3 dopamine receptor | D3R DiscoveRx beta-arrestin cells, luminescence, 90 min | P35462 | hit rate 0.58% among 410,000 | max activation, % | AID 652048; in the data active = max activation above about 30%; note: 0% is about no effect
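Agonist-mode cell screen: cells plated at 1500/well and incubated overnight at 37 °C, then exposed to library compounds for 90 min at 37 °C. Detection reagent was added for 30–60 min at room temperature, and luminescence was read.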
GLP-1R inv ag: acts as inverse agonist at human GLP-1 receptor. HEK293 GLP-1R CRE-luciferase, luminescence, 24 h; GLP-1R form is constitutively active. AID 624417. hit rate 1.6% among 410,000. Potency, µM (top dose mostly 38.3 µM), for inactives: top-dose activity change, negative = inhibition, most hits filed as inhibitors; note: potency is the fitted concentration of half-maximal effect; % is set by controls: 0 for no effect and ±100 for the full control effect; nearly all actives have a fitted effect of over 55% in size
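qHTS in 1536-well format: reporter HEK293 cells expressing constitutive GLP-1R activity in DMEM + 10% Nu serum, 24 hr with compounds at 37 deg C, luminescence read after 12 min with detection reagent.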
GLP1R ag: agonists of human GLP-1 receptor | P43220 | AID 624172 | HEK293 GLP-1R CRE-luciferase, luminescence, 4-6 h; cells express a hypersensitive GLP-1R form | Potency, µM (top dose mostly 45.6 µM), for inactives: top-dose activation, most hits filed as activators | hit rate 0.007% among 380,000; note: potency is the fitted concentration of half-maximal effect; % of control where 0% means no effect
An asterisk follows results filed as active; u = inconclusive; x = no result given; [ ] = another dose, or the depositor's remark. An excerpt weighted towards active compounds, which were near 4.3% of everything screened. Unless noted, calls come from the whole dose curve; as a rule, active = well fitted curve in the direction sought with a large enough effect; inconclusive = small, poorly fitted or top-dose-only effect, or another doubt; inactive = no such curve, though single readings can be large; an effect the other way counts as inactive or inconclusive.

SMILES	DRD3 antagonist	D3 ag	GLP-1R inv ag	GLP1R ag
COc1ccc(C[C@@H]2CN3C(=NC[C@@H]3C)N2CCNC(=O)c2ccc(C)c(Br)c2)cc1	-52*	-58	u	-5%
CC(CCc1ccc(O)cc1)N1CCC(Oc2ccc(C(=O)N3CCCC3)cc2)CC1 (configuration not stated)	5	73*	-46%	8%
CCc1ccc(-n2nc(C)c3c(C(=O)Nc4ccc(Cl)cc4)cc(C)nc32)cc1	x	3	-13%	x
CCC(C)c1ccc(O)c(NC(=S)NC(=O)c2cccs2)c1 (configuration not stated)	-25	-34	8.9µM*	9%
CCN1CCCC1CNC(=O)c1cc(OC)c(OC)c(OC)c1 (configuration not stated)	-61*	-1	-6%	-1%
COC(=O)C1=CN(C(C)C)C=C(C(=O)OC)C1c1cc2c(cc1Br)OCO2	27	33*	u	4%
CCCCCCSc1cc(-c2nc3cc(C)ccn3c2NCCCC)ccc1OC	54	-26	u	2%
COC(=O)c1c(N)n(-c2ccc(OC)c(OC)c2)c2nc3ccccc3nc12	x	-1	8%	6%
O=C(OCc1ccccc1)c1cccnc1	x	-2	x	0%
CCOc1ccc(N2C(=O)CC(N3CCN(C4CCc5ccccc5C4)CC3)C2=O)cc1 (configuration not stated)	20	-19	-3%	0%
O=C(Nc1cccnc1)c1cc(-c2cccc(Br)c2)nc2ccccc12	22	3	u	-6%
CCOc1ccc(OCC(=O)c2c(O)c3ccccc3oc2=O)cc1	0	-13	12%	-16%
CCCc1cc(C(=O)Nc2c(C)nn(Cc3ccc(Cl)c(Cl)c3)c2C)no1	x	13	10µM*	x
COC1=C(N)C(=O)c2nc(-c3nc(C(=O)O)c(C)c(-c4ccc(OC)c(OC)c4O)c3N)ccc2C1=O	-118*	-102	-93%	-11%
Cn1c(N)c(C(=O)COC(=O)c2cc(-c3ccccc3)nc3ccccc23)c(=O)n(Cc2ccccc2)c1=O	24	10	-7%	15%
Cc1ccc2nc(-c3ccc(NC(=O)CNC4CC4)cc3)sc2c1	6	-7	13µM*	-5%
COc1ccc(OC)c(NC(=O)NCc2ccc(F)cc2)c1	u	-34	-5%	-4%
Cc1ccc(C)c(NC(=O)c2cnc(N3CCCC3)nc2C)c1	x	-3	8%	x
COc1ccccc1C(=O)N1CCN=C1SC	-11	2	-4%	0%
O=C(c1ccc(F)cc1)C1CCN(C(=O)c2ccc(Cl)cc2)CC1	-28	-5	u	-1%
CC1CCc2sc(C(=O)NNS(=O)(=O)c3ccc(F)c(F)c3F)cc2C1 (configuration not stated)	-21	-7	u	8%
O=C(COCc1cc(-c2cccs2)on1)NCc1ccccc1Cl	x	-10	u	x
COc1ccc(CCNC(=O)CCc2nnc(Cc3ccc4c(c3)OCO4)o2)c(OC)c1	5	0	-4%	8%
CC(C)[C@@H]1CC[C@@H](C)CC1=O	x	-16	x	x
Cc1ccc(-c2nc(CS(=O)CC(=O)NC(C)CCc3ccccc3)c(C)o2)cc1 (configuration not stated)	-21	8	8.9µM*	0%
SMILES	DRD3 antagonist	D3 ag	GLP-1R inv ag	GLP1R ag
Cc1nc2c(C(=O)NCCc3ccccc3)cnn2c(C)c1Cc1c(F)cccc1Cl	x	-21	28%	x
CCn1cc([N+](=O)[O-])c(=O)c2cc(F)c(N3CCOCC3)cc21	9	2	1%	-4%
CCOc1ccccc1NC(=O)CSc1nc2cc(OC)c(OC)cc2c2nc(CCn3c(C)nc4ccccc43)nn12	x	-3	5%	x
CCOc1ccccc1C(=O)Nc1c(C(=O)Nc2ccc(F)cc2)oc2ccccc12	x	-8	u	2%
CC1(C)N=C(SCc2ccc(Cl)cc2)c2ccccc2N1	x	-13	u	x
O=C(CCN1CCN(c2ccccn2)CC1)Nc1ccc(F)cc1	u	9	-22%	-8%
Cc1[nH]nc2nc(SCC(=O)NCC3CCCO3)n(-c3ccc(Br)cc3)c(=N)c12 (configuration not stated)	-50*	6	13%	14%
O=C(CN1CCN(Cc2ccc3c(c2)OCO3)CC1)Nc1ccc2c(c1)OCO2	u	-5	-31%	1%
O=C(Nc1cccc(Cl)c1)OCCOC(=O)Nc1cccc(Cl)c1	-5	4	10µM*	13%
COc1cc(C(=O)N(Cc2cccnc2)c2nc3cc(C)c(C)cc3s2)cc(OC)c1OC	x	-16	u	x
CN1/C(=C\C(=S)Nc2ccccc2)C(C)(C)c2ccccc21	1	-4	11µM*	12%
O=C(N/N=C/c1ccco1)C1CC1c1ccccc1 (configuration not stated)	2	-7	3%	1%
COc1ccc(-c2cc3nc(-c4ccc(C)cc4)cc(C(F)(F)F)n3n2)cc1	x	5	-2%	x
O=C(CNC(=S)N(Cc1ccccc1)Cc1ccccc1F)NCc1ccccc1	-4	-11	-6%[0.307 µM]	10%
Nc1nc(N2CCN(Cc3ccccc3)CC2)n[nH]1	21	51*	256%	4%
CN(C)CCCSc1nc2ccccc2s1	-82*	-25	-20%	-5%
COc1cccc(-c2nc(S(=O)(=O)c3ccccc3)c(N3CCC(C)CC3)o2)c1	x	10	u	x
CSc1ncnc2c1ncn2CCCN1CCN(c2ncccn2)CC1	0	38*	12%	2%
S=c1sc2c(Cl)ncnc2n1-c1ccccc1	-61*	-6	u	-9%
Cc1ccc(S(=O)(=O)Nc2cccc3ncccc23)s1	-77*	-25	u	3%
COc1cc(OC)cc(C(=O)NCCOC23CC4CC(CC(C4)C2)C3)c1	16	-5	10µM*	6%
CCOC(=O)C1CCN(S(=O)(=O)c2ccc(N3CCCCS3(=O)=O)cc2)CC1	x	5	-3%	x
CCNC(=O)N(CC)C[C@H]1N[C@@](Cc2ccccc2)(C(=O)OC)[C@H]2C(=O)N(Cc3ccccc3)C(=O)[C@@H]12	3	0	0%	-1%
Cc1cc(C)n(-c2nc3cc(Cl)ccc3nc2Nc2ccc(C)c(F)c2)n1	x	17	17%	x
